Screening results as filed in PubChem.
Only a selection was taken, and hits are over-represented in it overall.
IMPase inh: cell-permeable inhibitors of inositol monophosphatase (IMPase). CHO-M1 cells, IP1 accumulation, HTRF TR-FRET ratio. inhibition (IP1 accumulation), % at 46.1 µM. 120,000 tested, under 10 active; active = well fitted curve in the direction sought with a large enough effect in the signal ratio, not every such curve was filed as active; inconclusive = small, poorly fitted or top-dose-only effect, or a change in a side signal; inactive = no such curve, though single readings can be large or run the other way; the % refers to the signal ratio;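 also: cells stimulated with carbachol in lithium chloride buffer; plate controls were DMSO basal wells for no effect and reference inhibitor wells for full effect; higher means more IMPase inhibition seen as more IP1 and lower FRET ratio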
Target sequence (P97697 whole entry, looked up): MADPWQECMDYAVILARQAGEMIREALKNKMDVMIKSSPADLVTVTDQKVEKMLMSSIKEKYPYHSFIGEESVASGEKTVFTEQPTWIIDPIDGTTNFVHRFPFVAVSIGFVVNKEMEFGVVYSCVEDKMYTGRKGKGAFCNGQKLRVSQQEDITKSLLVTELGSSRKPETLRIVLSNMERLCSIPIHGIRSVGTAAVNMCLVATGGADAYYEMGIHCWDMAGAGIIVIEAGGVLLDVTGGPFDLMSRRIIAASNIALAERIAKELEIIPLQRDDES
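Cellular IMPase inhibition is scored as a rise in cytosolic IP1, detected by competitive TR-FRET between d2-labelled IP1 and a europium anti-IP1 antibody. M1-expressing CHO cells were stimulated with carbachol for 30 min at 37C, with lithium (50 mM LiCl) present in the buffer.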
PNC inhibitor: blocks assembly of the perinucleolar compartment; PC3M PTB-GFP, PNC prevalence imaging, 16 h; active compounds read low; activity change (PNC), negative = inhibition, % at 10 µM; 140,000 tested, 3.1% active;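 active = readout at or below -70, meaning at least 70% loss of cells showing the perinucleolar compartment, a nuclear body marking cancer cells; inconclusive = readout between -30 and a set limit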;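 also: plate controls were DMSO wells for no effect and camptothecin positive control wells for full effect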
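Compounds are pinned in duplicate onto adhered PC3M cells stably expressing GFP-tagged PTB and incubated 16 h at 37 C. Cells are then fixed, nuclei stained with Hoechst, and PNC-positive cells counted.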
LMNA splice mod: changes lamin A minigene splicing in HeLa cells; Potency, µM (top dose mostly 46.1 µM), without a hit: at the top dose ratio change, negative = inhibition, most hits filed as inhibitors; HeLa LMNA splicing GFP/RFP minigene ratio, 48 h; 200,000 tested, 0.01% active; AID 1487; active = well fitted inhibition curve with a large enough effect in the signal ratio, with a control signal flat, not every such curve was filed as active; inconclusive = small, poorly fitted or top-dose-only effect, or effect the other way, or a change in a side signal; the % refers to the signal ratio; also: potency is read from the fitted curve at half-maximal effect
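Read-out is the ratio of GFP to DsRed2 object intensity, acquired by 488 nm laser-scanning cytometry on HeLa lamin A-EGFP minigene reporter cells. Compound incubation 48 hrs at 37 °C in Opti-MEM with 2% FBS; DMSO 0.5% final.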
* hit, by the source's call; ? = inconclusive; nt = not tested or not shown; [ ] = another dose, or the depositor's remark. Unless noted, % is scaled to controls: 0 for no effect and ±100 for the full control effect.

SMILES	IMPase inh	PNC inhibitor	LMNA splice mod
Cc1nc2c(c(-c3ccccc3)c1C#N)C(=O)c1ccccc1-2	-8	114	4%[0.0737 µM]
Cc1cnc(C(=O)Nc2ccc(N3CCCCC3)cc2)cn1	nt	nt	3%[46 µM]
Cc1ccccc1Cn1nc(C)c(NC(=O)/C=C/c2cnn(C)c2C)c1C	nt	?	11%
O=C1c2ccccc2S(=O)(=O)N1CC(O)COc1ccc(Cl)cc1 (stereo not given)	4	-17	?
CSC(=S)N(C)C1CCS(=O)(=O)C1 (stereo not given)	1	?	0%
COc1ccc(-c2cc(C(=O)N3CCOCC3)no2)cc1OC	-2	-9	-2%
N#CC1=C(N)Oc2cc(O)ccc2C1c1cccs1 (stereo not given)	10	-106*	-5%
O=S(=O)(c1ccc(OCC(O)CNC23CC4CC(CC(C4)C2)C3)c(Cl)c1)N1CCOCC1 (stereo not given)	nt	nt	-23%[46 µM]
CCNC(=O)CON=C1c2ccccc2-c2ccccc21	nt	9	?
CCOC(=O)C1CCN(CC(=O)Nc2cc(C)nn2-c2nc3ccccc3s2)CC1	?	6	-6%
COC(=O)c1cc(C(=O)c2ccc(Cl)cc2)n2c(=O)/c(=C\N(C)C)sc12	nt	nt	-19%[9.22 µM]
Cc1ccc(SCc2cn3cccnc3n2)cc1	1	-29	11%
COc1ccc(-n2cc(-c3ccccc3)nc2SCC(=O)Nc2ccccc2C)cc1	nt	nt	-17%[46 µM]
COc1ccc(OC)c(NC(=O)c2c(NCc3cccs3)sc3c2CCCCC3)c1	nt	nt	-13%[46 µM]
CCOC(=O)NCc1ccc(CNC(=O)OCC)cc1	1	0	7%
COC(=O)C1=C(N)OC2=C(C(=O)CCC2)C1c1cccnc1 (stereo not given)	nt	nt	5%[46 µM]
COc1ccc(CNC(=O)c2ccc(N3CCCC3)c(NC(=O)NCc3ccc(C)cc3)c2)cc1	nt	nt	-7%[46 µM]
CCn1c(-c2ccc(C)cc2)n[nH]c1=S	-1	10	4%
Cn1cnc(S(=O)(=O)N2CCCC(C(=O)Nc3ccc(OC(F)(F)F)cc3)C2)c1 (stereo not given)	nt	nt	5%[46 µM]
CCC(=O)Nc1ccccc1C(=O)OCc1cc(=O)n2cc(C)sc2n1	nt	nt	4%[46 µM]
Cc1ccc2cc(/C=N/Nc3nc4ccccc4[nH]3)c(Cl)nc2c1	1	-88*	-10%
COc1ccc(C2C(C#N)=C(C)NC3=C2C(=O)c2ccccc23)cc1 (stereo not given)	-23	27	9%
O=C1c2ccccc2C(=O)N1CCc1nc(-c2ccccn2)no1	-5	8	4%
c1cncc(CNC2CCCc3ccccc32)c1 (stereo not given)	5	-83*	-5%
Cc1cc2ccccn2c1C(=O)c1ccncc1	5	48	-11%
SMILES	IMPase inh	PNC inhibitor	LMNA splice mod
CCn1c(C(=O)N2CCc3ccccc3C2)cc2oc3ccccc3c21	-6	2	?
O=C(CSC1=Nc2ccccc2N=C(c2ccc(F)cc2)C1)NCc1ccc(Cl)cc1	nt	nt	-3%[46 µM]
COc1ccc2[nH]c(=O)c(C(=O)O)cc2c1	nt	nt	0%[46 µM]
CN(C(=O)CSc1nc2ccc(NC(=O)c3cccs3)cc2s1)c1ccccc1	nt	nt	0%[46 µM]
Cc1cccc(NC(=O)N[C@@H](C)C(=O)O)c1	0	-113*	3%
Cc1nc(C)c(C(=O)N/N=C/c2cn(C)c3ccccc23)s1	2	-5	-9%
CCOC(=O)c1c(NC(=O)c2c(-c3ccccc3)noc2C)sc(C)c1-c1ccccc1	-9	-103*	?
Cc1ccc(NC(=O)C2C3/C=C\CCCCC32)cc1 (stereo not given)	-3	-81*	-7%
Cc1cccc(C)c1OCC(=O)Nc1cccc(NC(=O)c2ccco2)c1	?	-119*	?
Cc1nn(-c2ccccc2)c(C)c1/C=N/NC(=O)c1cc(-c2cccs2)[nH]n1	11	-115*	?
CCCCC(=O)OCc1cc(=O)n2nc(C3CCCCC3)sc2n1	nt	nt	-9%[46 µM]
Cc1ccc2ccc(C(Nc3ccccn3)c3ccccc3)c(O)c2n1 (stereo not given)	7	-82*	?
COc1ccc(/C=C/C(=O)OCC(=O)Nc2ccc(OC)c(S(=O)(=O)N3CCCCC3)c2)cc1	-2	4	-14%
Cc1ccc(C(=O)N2CCN(c3ccc(NC(=O)CSc4ccc(Cl)cc4)cc3)CC2)cc1	nt	-113*	?
O=C(Nc1ccc(F)cc1F)c1ccccc1-c1ccccc1	-3	-10	1%
Cn1cc(C(=O)O)c(=O)c2cc(S(=O)(=O)N3CCCCC3)ccc21	nt	nt	-22%[46 µM]
Cc1ccc(C2(C)NC(=O)N(CC(=O)Nc3cc(S(=O)(=O)N4CCOCC4)ccc3C)C2=O)cc1 (stereo not given)	nt	-115*	?
CCOC(=O)C1=C(N)OC2=C(C(=O)CCC2)C1c1sccc1C (stereo not given)	nt	-2	-7%
CC(C)Cn1c(CNC(=O)c2ccccc2)nc2ccccc21	2	4	?
COc1nc(-c2ccc(C)cc2)ccc1-c1noc(-c2ccc(C(C)(C)C)cc2)n1	3	nt	nt
Cc1ccc(-c2cc(C(F)(F)F)n3ncc(C(=O)N4CCN(C)CC4)c3n2)cc1	-3	-100*	1%
CS(=O)(=O)N1CCN(c2ccc(NC(=O)CSc3ccc(Cl)cc3)cc2)CC1	-2	12	-2%
COc1ccc(C2CC(C(F)(F)F)n3ncc(C(=O)NCc4cccnc4)c3N2)cc1OC (stereo not given)	-7	-82*	-4%
COc1ccc(OCC(=O)Nc2cc(-c3nc4ccccc4s3)ccc2C)cc1	-2	nt	nt
N#C/C(=C\c1cn(CCOc2ccccc2F)c2ccccc12)C(=O)NCc1cccs1	nt	?	-3%
SMILES	IMPase inh	PNC inhibitor	LMNA splice mod
Cc1ccc2[nH]c(=O)c(CN(Cc3nnnn3C3CCCC3)C3CCCCC3)cc2c1	1	-100*	5%
CCCCN(C)CC(O)Cn1cc(/C=C/C(=O)c2cccs2)c2ccccc21 (stereo not given)	1	-100*	?
O=C(c1csc2c1CCCC2)N1CCN(c2ccccc2)CC1	5	-80*	-4%
CCOc1cc(C(=O)Nc2ccc3c(c2)OCO3)ccc1OCCOc1ccccc1Cl	12	-87*	?
COc1ccc2nc3sc(C(=O)N4CCN(c5ccccc5)CC4)cc3cc2c1	-1	nt	nt
COC(=O)c1[nH]c2ccc(F)cc2c1NC(=O)CCN1CCN(Cc2ccc3c(c2)OCO3)CC1	19	-12	-3%
O=C(O)c1ccccc1Nc1ccccc1	8	nt	?
CC(=O)c1ccc(NC(=O)CSc2nccn2Cc2ccco2)cc1	nt	nt	4%[46 µM]
Cc1cc2ccccc2n1CCNC(=O)Cc1cccc2ccccc12	?	-108*	-12%
Cc1ccc2[nH]c(=O)c(CN(Cc3ccccc3)Cc3nnnn3C3CCCC3)cc2c1	6	-93*	?
CCN(CC)C(=O)c1ccc2c(c1[N+](=O)[O-])C(=O)c1ccccc1C2=O	?	-82*	-4%
CCC(C)NC(=O)CN1C(=O)c2cccnc2Sc2ccccc21 (stereo not given)	nt	nt	-12%[46 µM]
